Source: ChEMBL document CHEMBL3988442, “University of Dundee, Small-Polar-MMV Screening Library” (2021)

What follows are compounds tested against T1, Aspartate--tRNA(Asp/Asn) ligase (Mycobacterium tuberculosis (strain ATCC 25618 / H37Rv)) (UniProt P9WFW3) (assay: Assay for Asp RNA synthetase-1 from Mycobacterium tuberculosis). Details: 30 µM.
T1 sequence (whole entry): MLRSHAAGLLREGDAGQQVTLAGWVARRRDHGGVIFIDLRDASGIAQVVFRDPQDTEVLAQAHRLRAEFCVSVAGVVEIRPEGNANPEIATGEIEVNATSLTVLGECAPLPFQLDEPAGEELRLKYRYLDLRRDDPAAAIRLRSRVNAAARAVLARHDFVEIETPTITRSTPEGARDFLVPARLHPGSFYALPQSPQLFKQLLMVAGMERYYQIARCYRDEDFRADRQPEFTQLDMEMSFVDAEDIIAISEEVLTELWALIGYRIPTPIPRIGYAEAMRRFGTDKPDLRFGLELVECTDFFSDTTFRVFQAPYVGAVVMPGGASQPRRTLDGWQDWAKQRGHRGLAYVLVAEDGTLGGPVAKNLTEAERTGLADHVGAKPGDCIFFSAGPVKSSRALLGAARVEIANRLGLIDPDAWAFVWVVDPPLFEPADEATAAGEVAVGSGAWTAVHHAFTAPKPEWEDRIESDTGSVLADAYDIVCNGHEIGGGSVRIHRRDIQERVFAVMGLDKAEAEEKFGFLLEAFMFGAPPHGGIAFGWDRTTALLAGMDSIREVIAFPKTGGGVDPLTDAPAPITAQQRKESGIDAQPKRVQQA
Format: functional
Design: scale not given: in the data most compounds retested in dose-response had high values

Row | Structure (SMILES) | Percent Effect
1 | Cc1nn(-c2ccccc2)c2c1C(c1ccc(C(=O)O)cc1)CC(=O)N2 (stereo not given) | 1.57%
2 | NC(=O)CN1CC2(CCC1=O)CCN(Cc1cc(F)ccc1Cl)CC2 | 0.126%
3 | Cc1nn(CCO)c(C)c1CNC1CCc2c(Cl)cccc21 (stereo not given) | 0.54%
4 | CCNC(=O)NC(=O)CSC(C)c1c(F)cccc1F (stereo not given) | -1.51%
5 | CCc1nc(NS(=O)(=O)c2ccc(C)cc2Cl)no1 | -5.6%
6 | O=C(O)c1ccc(F)c(S(=O)(=O)Nc2ccc(-n3cccn3)c(Cl)c2)c1 | -5.11%
7 | COc1ccc(-n2cnnc2SCC(C)(C)O)cn1 | -0.425%
8 | Cc1cc(C)n(CC2CCCCN2CC(=O)Nc2cccnc2)n1 (stereo not given) | -0.655%
9 | COc1ccccc1CN1C(=O)O[C@@H]2CN(c3nccs3)C[C@@H]21 | -1.39%
10 | CCOc1ncccc1CNC(=O)N1CCCC1c1cc(C)no1 (stereo not given) | -2.06%
11 | CN(Cc1cc[nH]n1)C(=O)c1cccc(CCC(C)(C)O)c1 | -0.264%
12 | CCN(CC1CN(Cc2ncc[nH]2)CCO1)c1cccnn1 (stereo not given) | -3.05%
13 | CC(C)c1noc(CN2CCC3(CCCO3)CCC2=O)n1 (stereo not given) | -1.21%
14 | CCCC(NC(=O)c1cc(C)n(C2CC2)c1C)c1nnn[nH]1 (stereo not given) | -0.908%
15 | COCCN(C)CC(=O)N1C[C@H]2CC[C@@H]1CN(C(=O)c1ccncc1)C2 | -1.85%
16 | CS(=O)(=O)NCC(=O)NC1CCc2nccn2C1 (stereo not given) | 2.91%
17 | Cc1nn(CCO)c(C)c1CNC1CCC(C)(C)c2ccccc21 (stereo not given) | -0.793%
18 | COCCc1noc(CN(C)C2CCCN(c3ccc(C)nn3)C2)n1 (stereo not given) | 0.172%
19 | CN(CCNC(=O)N1CCN(Cc2ccon2)CC1)c1ccccc1 | 2.1%
20 | CN1CCN(C(CNC(=O)CCn2cccn2)c2cccs2)CC1 (stereo not given) | -1.05%
